PubChem BioAssay (Tox21)
Records with an inconclusive call do not appear. Active and inactive are the calls of the source. The call rests on the fitted dose curve; in most records, active means well fitted curve in the direction sought with a large enough effect in the repeat runs; inconclusive means weak or mixed curves; inactive means no such curve, though single readings can be large; an effect the other way counts as inactive or inconclusive.

What was measured:
[1] = qHTS RealTime-Glo MT Cell Viability Assay in HEK293 cells - 16 hour (AID 1224872); further: top concentration of the series differs between compounds; nearly all actives have a fitted effect of over 50% in size
Outline: (§1)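 Cells + reagent dispensed (600 cells/well, HEK293) → 5 h at 37 C/5% CO2 → 23 nL compound in DMSO pinned → 40 h at 37 C → luminescence read at 0, 8, 16, 24, 32, 40 h.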

[2] = qHTS RealTime-Glo MT Cell Viability Assay in HepG2 cells - 8 hour (AID 1224873); further: nearly all actives have a fitted effect of over 55% in size
Outline: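 HepG2 cells mixed with RealTime-Glo MT reagents (NanoLuc plus cell-permeant prosubstrate) were seeded at 600 cells/well, incubated 5 h at 37 C/5% CO2, then pinned with compounds in DMSO; nonlytic luminescence tracked viability during 40 h treatment.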

[3] = qHTS RealTime-Glo MT Cell Viability Assay in HEK293 cells - 40 hour (AID 1224874); details: RealTime-Glo luminescence; max response: hits give low values; further: nearly all actives have a fitted effect of over 50% in size
Outline: (§2)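 Real-time viability in HEK293: signal arises when living cells convert a prosubstrate for NanoLuc in the medium, so luminescence tracks viable cell number. Compound (23 nL, DMSO) added 5 h post-seeding; kinetic reads at 0–40 h, 37 C.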

[4] = A CellTox Green Cytotoxicity Assay to monitor cytotoxicity in HEK293 cells - 24 hour (AID 1224875); further: series mostly up to about 77 µM; nearly all actives have a fitted effect of over 45% in size
Outline: (§3)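 Cells (HEK293, 600/well) and dye reagent are dispensed together. After 5 h at 37 C, 23 nL compound is pinned in. Plates stay at 37 C for 40 h with fluorescence read at 0h, 8h, 16h, 24h, 32h and 40h.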

[5] = qHTS RealTime-Glo MT Cell Viability Assay in HepG2 cells - 32 hour (AID 1224877); further: nearly all actives have a fitted effect of over 55% in size
Outline: (§4)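 Real-time, nonlytic viability: 600 HepG2 cells/well mixed with NanoLuc enzyme plus prosubstrate; 5 h settle, compound (DMSO) added by pintool; luminescence monitored over 40 h at 37 C.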

[6] = A CellTox Green Cytotoxicity Assay to monitor cytotoxicity in HepG2 cells - 24 hour (AID 1224878); further: nearly all actives have a fitted effect of over 45% in size
Outline: (§5)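 Cells and non-lytic dye reagent are dispensed together (600 HepG2 cells/well) and incubated 5 h before DMSO compound transfer. Kinetic fluorescence is then recorded in the same wells during 40 h at 37 C.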

[7] = A CellTox Green Cytotoxicity Assay to monitor cytotoxicity in HepG2 cells - 40 hour (AID 1224879); further: nearly all actives have a fitted effect of over 40% in size
Outline: as §5

[8] = qHTS RealTime-Glo MT Cell Viability Assay in HEK293 cells - 0 hour (AID 1224880); further: nearly all actives have a fitted effect of over 45% in size; further: potency means the concentration at half of the fitted maximal effect
Outline: as §2

[9] = A CellTox Green Cytotoxicity Assay to monitor cytotoxicity in HepG2 cells - 0 hour (AID 1224882); further: nearly all actives have a fitted effect of over 35% in size
Outline: as §5

[10] = A CellTox Green Cytotoxicity Assay to monitor cytotoxicity in HepG2 cells - 32 hour (AID 1224883); further: nearly all actives have a fitted effect of over 50% in size
Outline: as §5

[11] = A CellTox Green Cytotoxicity Assay to monitor cytotoxicity in HEK293 cells - 8 hour (AID 1224884); further: nearly all actives have a fitted effect of over 35% in size
Outline: as §3

[12] = qHTS RealTime-Glo MT Cell Viability Assay in HepG2 cells - 16 hour (AID 1224885); further: nearly all actives have a fitted effect of over 50% in size
Outline: as §4

[13] = qHTS RealTime-Glo MT Cell Viability Assay in HEK293 cells - 24 hour (AID 1224886)
Outline: as §1

[14] = qHTS RealTime-Glo MT Cell Viability Assay in HEK293 cells - 8 hour (AID 1224887)
Outline: as §2

[15] = A CellTox Green Cytotoxicity Assay to monitor cytotoxicity in HEK293 cells - 16 hour (AID 1224888); further: nearly all actives have a fitted effect of over 35% in size
Outline: as §3

[16] = qHTS RealTime-Glo MT Cell Viability Assay in HepG2 cells - 0 hour (AID 1224889); further: nearly all actives have a fitted effect of over 50% in size; further: potency means the concentration at half of the fitted maximal effect
Outline: as §4

[17] = A CellTox Green Cytotoxicity Assay to monitor cytotoxicity in HepG2 cells - 8 hour (AID 1224890); further: nearly all actives have a fitted effect of over 45% in size
Outline: as §5

[18] = qHTS assay to identify small molecule antagonists of the estrogen receptor alpha (ER-alpha) signaling pathway using the BG1 cell line in the presence of 0.1 nM 17-beta-estradiol - cell viability counter screen (AID 1259241); further: nearly all actives have a fitted effect of over 40% in size
Outline: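 Cells were plated and left 24 hr, compounds in DMSO were pinned in, 17beta-estradiol was added to 0.1 nM final, and after 22 hr CellTiter-Fluor reagent was added for 30 min before fluorescence was read.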

[19] = A CellTox Green Cytotoxicity Assay to monitor cytotoxicity in HEK293 cells - 32 hour (AID 1224881); further: nearly all actives have a fitted effect of over 40% in size
Outline: as §3

[20] = A CellTox Green Cytotoxicity Assay to monitor cytotoxicity in HepG2 cells - 16 hour (AID 1224876); further: nearly all actives have a fitted effect of over 45% in size
Outline: as §5
On the % scale 0 is the no-effect control and ±100 the full control effect.

O=C(O)c1ccc(CO)o1
inactive: Potency [1] | Potency [2] | max response [3] -0.778% | Potency [4] | Potency [5] | Potency [6] | Potency [7] | Potency [8] | Potency [9] | Potency [10] | Potency [11] | Potency [12] | Potency [13] | Potency [14] | Potency [15] | Potency [16] | Potency [17] | Potency [18]

CO[C@H]1O[C@H](CO)[C@@H](O)[C@H](O)[C@H]1O
inactive: Potency [1] | Potency [2] | max response [3] 5.92% | Potency [4] | Potency [5] | Potency [6] | Potency [7] | Potency [8] | Potency [19] | Potency [9] | Potency [10] | Potency [11] | Potency [12] | Potency [15] | Potency [16] | Potency [17] | Potency [18]

O=C(C(=O)c1ccccc1)c1ccccc1
inactive: Potency [1] | Potency [2] | max response [3] 3.7% | Potency [4] | Potency [5] | Potency [6] | Potency [7] | Potency [8] | Potency [19] | Potency [9] | Potency [10] | Potency [11] | Potency [12] | Potency [13] | Potency [14] | Potency [15] | Potency [16] | Potency [17] | Potency [18]

CCC1(C)CC(=O)NC1=O (stereo not given)
inactive: Potency [1] | Potency [2] | max response [3] 1.67% | Potency [4] | Potency [20] | Potency [6] | Potency [7] | Potency [8] | Potency [9] | Potency [10] | Potency [11] | Potency [12] | Potency [13] | Potency [14] | Potency [15] | Potency [16] | Potency [17]

CC(CCc1ccc2c(c1)OCO2)NN (stereo not given)
inactive: Potency [1] | Potency [2] | max response [3] 6.86% | Potency [4] | Potency [5] | Potency [6] | Potency [7] | Potency [8] | Potency [19] | Potency [9] | Potency [10] | Potency [11] | Potency [12] | Potency [14] | Potency [15] | Potency [16] | Potency [17] | Potency [18]

O=C(O)Cc1ccc(-c2ccccc2)cc1
inactive: Potency [1] | Potency [2] | max response [3] 10.5% | Potency [4] | Potency [20] | Potency [6] | Potency [7] | Potency [8] | Potency [9] | Potency [10] | Potency [11] | Potency [12] | Potency [13] | Potency [14] | Potency [15] | Potency [16] | Potency [17] | Potency [18]

O=C(/C=C/c1ccccc1)OCCCc1ccccc1
inactive: Potency [1] | Potency [2] | max response [3] -1.1% | Potency [4] | Potency [20] | Potency [6] | Potency [7] | Potency [8] | Potency [19] | Potency [9] | Potency [10] | Potency [11] | Potency [12] | Potency [14] | Potency [15] | Potency [16] | Potency [17] | Potency [18]

CC1=CC(O)CC(C)(C)C1 (stereo not given)
inactive: Potency [1] | Potency [2] | max response [3] 8.3% | Potency [4] | Potency [20] | Potency [6] | Potency [7] | Potency [8] | Potency [9] | Potency [10] | Potency [11] | Potency [12] | Potency [13] | Potency [14] | Potency [15] | Potency [16] | Potency [17]

CC1(C)C2=CCCC(C)(C)[C@]23CC[C@H]1C3
active: Potency [8] 24.5 µM | Potency [16] 34.7 µM
inactive: Potency [1] | Potency [2] | max response [3] -11.7% | Potency [4] | Potency [20] | Potency [9] | Potency [11] | Potency [12] | Potency [13] | Potency [14] | Potency [15] | Potency [17] | Potency [18]

CCCOC(=O)c1ccc(N)cc1
inactive: Potency [1] | Potency [2] | max response [3] -15% | Potency [4] | Potency [5] | Potency [6] | Potency [7] | Potency [8] | Potency [9] | Potency [10] | Potency [11] | Potency [12] | Potency [13] | Potency [14] | Potency [15] | Potency [16] | Potency [17] | Potency [18]

CCC(C)(C)C1CCC(O)CC1 (stereo not given)
inactive: Potency [1] | Potency [2] | max response [3] 3.32% | Potency [4] | Potency [8] | Potency [19] | Potency [9] | Potency [11] | Potency [12] | Potency [13] | Potency [14] | Potency [15] | Potency [16] | Potency [17] | Potency [18]
